Source: ChEMBL document CHEMBL3988442, “University of Dundee, Small-Polar-MMV Screening Library” (2021)
Out of some 48,000 compounds screened, about 13,000 (27%) showed an effect of 50% or more. The list shows a part of the results.

What follows are molecules tested on Wolbachia pipientis (assay: Anti-Wolbachia Cell-Based Screen). Conditions: 5 µM.
Type: functional
Set-up: scale not given: in the data most compounds retested in dose-response had high values
CC(C)c1nc(C2CCCN(C(=O)CN3CCN(C)CC3)C2)no1 (configuration not stated) was tested, and the “Percent Effect” value was -17.54%.
In the case of Cc1ccc(-n2cc(CN3CCN(C)[C@@H]4CS(=O)(=O)C[C@@H]43)cn2)cc1, the “Percent Effect” value is reported as 6.274%.
CC(=O)c1cccc(NC(=O)Cn2nc(-c3cccs3)oc2=O)c1 was tested, and the “Percent Effect” value was 114.8%.
In the case of CCOC(=O)c1nnc2ccccc2c1N1CCN(CC)CC1, the “Percent Effect” value is reported as -7.556%.
With Cc1cccc(N2CCCC3(C2)CN(S(C)(=O)=O)CCO3)c1 (configuration not stated) the “Percent Effect” value was -0.08325%.
CC(=O)NCCNC(=O)Nc1cccc(Cl)c1SC(F)F was tested, and the “Percent Effect” value was -0.5749%.
With COc1cc2c(cc1CNCc1cccnc1-n1cccn1)OC(C)C2.Cl (configuration not stated) the “Percent Effect” value was 12.76%.
With COCC1CC2(CCN(C(=O)c3ccc(F)cc3C)CC2)CO1 (configuration not stated) the “Percent Effect” value was 14.78%.
For CS(=O)(=O)N1CC[C@]2(O)CCN(c3ccnc(N)n3)C[C@@H]2C1, the “Percent Effect” value was -18.71%.
For COc1ccc(S(=O)(=O)NC(=O)c2c(C)noc2C(C)C)cc1OC, the “Percent Effect” value was 2.156%.
In the case of COC(=O)c1ccc(Cn2cccc(C(F)(F)F)c2=O)s1, the “Percent Effect” value is reported as -1.829%.
For O=C1CC(NCc2ccc(Cl)s2)CN1Cc1cccc(F)c1 (configuration not stated), the “Percent Effect” value was 20.87%.
For Cc1ccc2[nH]c(=O)c(CNCCCN3CCOCC3)cc2c1, the “Percent Effect” value was 96.42%.
For O=c1[nH][nH]cc1-c1ccnc(NCCc2cccnc2)n1, the “Percent Effect” value was 116.1%.
CCOCc1ncn2c1CN(C(=O)Nc1cccc(F)c1)CC2 was tested, and the “Percent Effect” value was 101.4%.
In the case of CN(CCOc1cccc(S(C)(=O)=O)c1)c1ccccc1, the “Percent Effect” value is reported as 88.15%.
With CNc1cc(CNC(=O)c2cccnc2)nc(-c2ccncc2)n1 the “Percent Effect” value was 94.55%.
With CCN(CC)c1ccc(NC(=O)NCC2CCOC2)cn1 (configuration not stated) the “Percent Effect” value was 10.55%.
In the case of OC1(Cn2ccc3ncccc32)CCN(Cc2cc(F)cc(F)c2)CC1, the “Percent Effect” value is reported as 107.3%.
In the case of CNC(=O)c1cccc(C2CNCCN2C(=O)c2ccn(C)n2)c1 (configuration not stated), the “Percent Effect” value is reported as 140.8%.
For CN1CCCN(c2nc3c(cnn3C(C)(C)C)c(=O)[nH]2)CC1, the “Percent Effect” value was -5.062%.
With OC1(CN2CCC(Cc3ncccn3)CC2)CCCCC1 the “Percent Effect” value was 116.2%.
In the case of Cc1ccc(-c2nc(CN3CCOC(Cn4cccn4)C3)cs2)o1 (configuration not stated), the “Percent Effect” value is reported as -10.9%.
Cc1cc(C(=O)N2CCCC(c3nccn3Cc3cscn3)C2)on1 (configuration not stated) was tested, and the “Percent Effect” value was -8.995%.
N#Cc1ccc(CN2CCOCC2)cc1 was tested, and the “Percent Effect” value was 91.68%.
CCN(CC)Cc1nc2c(o1)CN(C(=O)c1ccncc1F)C2 was tested, and the “Percent Effect” value was 11.31%.
Cc1nc(CN2CCCC2c2c(C)nn(C)c2Cl)no1 (configuration not stated) was tested, and the “Percent Effect” value was -6.071%.
For Cc1nc(C)n(C2CCCN(C(=O)CCCn3ccnc3)C2)n1 (configuration not stated), the “Percent Effect” value was -10.35%.
For CC(C)Cc1noc(CN2CCN(C(=O)c3ccco3)CC2)n1, the “Percent Effect” value was -2.17%.
Cc1cc2cccc(C(=O)N3CCOC4(CNCCOC4)C3)c2o1 (configuration not stated) was tested, and the “Percent Effect” value was -17.55%.
With Cc1noc([C@@]23CCO[C@@H]2CCN(C(=O)CN(C)C)C3)n1 the “Percent Effect” value was 5.284%.
Cc1nc(COCC2CN(C(N)=O)Cc3nccn3C2)cs1.O=C(O)C(F)(F)F (configuration not stated) was tested, and the “Percent Effect” value was 114.2%.
CN(C)C(=O)c1cc(-c2cnc(N)nc2)nc2cc(F)ccc12 was tested, and the “Percent Effect” value was 2.349%.
For CNc1nc(C(=O)N2CCCC(CO)(CCCOC)C2)cs1 (configuration not stated), the “Percent Effect” value was -13.19%.
For CCS(=O)(=O)c1ccc(N2CCC(NC(=O)CCC(C)C)CC2)cc1, the “Percent Effect” value was 4.61%.
With CCN1CCN(c2ccc(F)cc2C(C)NCc2cscn2)CC1 (configuration not stated) the “Percent Effect” value was 16.44%.
In the case of CN(C)c1ncc(NC(=O)N2CCC(CN3CCCC3)C2)cn1 (configuration not stated), the “Percent Effect” value is reported as 8.781%.
COc1coc(C(=O)Nc2ccncc2)cc1=O was tested, and the “Percent Effect” value was 119.4%.
In the case of Cc1nc[nH]c1-c1nc2cc(S(=O)(=O)N3CCCC3)ccc2n1C, the “Percent Effect” value is reported as -21.22%.
CC(C)N(C)Cc1cncc2c1CCN(C(=O)c1ccc[nH]1)C2.Cl.Cl was tested, and the “Percent Effect” value was -17.08%.
CCC(CC)N(Cc1cc(=O)n(C)c(=O)n1C)C1CC1 was tested, and the “Percent Effect” value was -2.422%.
In the case of COc1cccn(CC(=O)N(C)CCCOc2c(C)cccc2C)c1=O, the “Percent Effect” value is reported as -81.04%.
For Cc1cc(C2CCCN2C(=O)NCc2cccnc2)on1 (configuration not stated), the “Percent Effect” value was -8.527%.
In the case of CC(CNC(=O)c1ccccc1Oc1cccnc1)N(C)C (configuration not stated), the “Percent Effect” value is reported as 3.869%.
CNc1cccc(CC2COCCN(C(=O)c3cncs3)C2)n1 (configuration not stated) was tested, and the “Percent Effect” value was 126.5%.
With CCCS(=O)(=O)N1CCN(c2cc(-n3nc(C)cc3C)nc(C)n2)CC1 the “Percent Effect” value was 56.72%.
With O=C(O)c1ccc2c(c1)C1(CCCCC1)CN2C(=O)c1cccs1 the “Percent Effect” value was -9.46%.
For CC(NCc1ccccc1CN1CCCC1=O)c1ccc(C#N)cc1 (configuration not stated), the “Percent Effect” value was -5.192%.
In the case of Cc1ccsc1C(=O)N1CC(C(=O)N2CCOCC2)C2(CCOCC2)C1 (configuration not stated), the “Percent Effect” value is reported as -2.409%.
CCC(SC)C(=O)N1CCC(n2ccnn2)CC1 (configuration not stated) was tested, and the “Percent Effect” value was 9.459%.
CC(C(=O)Nc1ccc(N2CCCC2)nc1)n1cncn1 (configuration not stated) was tested, and the “Percent Effect” value was -0.2792%.
With CC(C)c1cc(C(=O)N2CCC3(CCc4ccccc4C(=O)N3)C2)no1 (configuration not stated) the “Percent Effect” value was 122.1%.
CCNc1ncc(C(=O)N2CCc3c(nc(C)nc3N(C)C)C2)cn1 was tested, and the “Percent Effect” value was 95.13%.
With Cc1cc(C)n(CC(C)NC2CCN(Cc3cccnc3)CC2)n1 (configuration not stated) the “Percent Effect” value was -17.52%.
For COc1ccc2[nH]cc(C(=O)N3C[C@@H](O)[C@H](N4CCCC4)C3)c2c1, the “Percent Effect” value was 103.4%.
With Cc1nc(O)ccc1C(=O)N1CCCC1c1nc(-c2ccccc2)n[nH]1 (configuration not stated) the “Percent Effect” value was -6.533%.
CCNC(=O)N1CCC2(CC1)CCn1c(C3CC3)cnc12 was tested, and the “Percent Effect” value was 0.3432%.
CCc1nc2n(n1)CC(NCC(=O)Nc1ccc(Cl)cn1)CC2 (configuration not stated) was tested, and the “Percent Effect” value was -9.728%.
In the case of CCn1c(C2CCN(C(=O)c3ccc4cc[nH]c4c3)CC2)n[nH]c1=O, the “Percent Effect” value is reported as 3.076%.
For CNC(=O)[C@@H](c1ccccc1OC)N1CCC[C@H]1C(=O)N1CC[C@@H](O)C1.Cl, the “Percent Effect” value was 4.858%.
COc1ccc(-c2cc(N)ccn2)c(OC)c1OC was tested, and the “Percent Effect” value was -25.01%.
For Cc1nc(-c2cnn(C)c2)nc2c1CN(C(=O)c1cccnc1)CC2, the “Percent Effect” value was -2.218%.
In the case of Cc1ccsc1C(=O)N1CC(C(=O)N2CCCC2)C2(CCOCC2)C1 (configuration not stated), the “Percent Effect” value is reported as -0.2023%.
In the case of CC(=O)N1CCO[C@@H]2CN(C(=O)c3ccc4ncccc4c3)CC[C@@H]2C1.O=C(O)C(F)(F)F, the “Percent Effect” value is reported as -0.4432%.
With Cc1nc2c(c(N(C)Cc3ccccc3-n3cccn3)n1)CCNCC2 the “Percent Effect” value was 14.94%.
In the case of CCCc1cc(=O)n(CC(=O)NC(C)C)c(-n2nc(C)cc2C)n1, the “Percent Effect” value is reported as 152.6%.
In the case of COC(=O)[C@H]1CN(C(C)=O)CCN1C(C)=O, the “Percent Effect” value is reported as -4.652%.
In the case of CC(C)(C)CN1CCC[C@H]1c1nc(-c2cncnc2N)no1, the “Percent Effect” value is reported as -5.651%.
In the case of Clc1ccc(CNc2ccc(Cl)cn2)cc1, the “Percent Effect” value is reported as -12.24%.
In the case of O=C(NCCSC1CCCC1)c1cnccn1, the “Percent Effect” value is reported as 5.351%.
With OC1(CN2CCCC2)CCCN(Cc2cnc(-c3ccccc3)nc2)C1 (configuration not stated) the “Percent Effect” value was 1.78%.
For NC(=O)c1ccc(S(=O)(=O)NC(=O)COc2ccc3c(c2)CCC3)cc1, the “Percent Effect” value was -8.361%.
For CN(Cc1ccco1)C(=O)CN1CCOC(Cn2cccn2)C1 (configuration not stated), the “Percent Effect” value was 126.4%.
For COCc1ccc(C(=O)N2CCCN(Cc3ccc(F)cc3)CC2)s1, the “Percent Effect” value was 2.247%.
CN(C)Cc1nc2c(o1)CN(S(=O)(=O)c1cccs1)C2.O=C(O)C(F)(F)F was tested, and the “Percent Effect” value was 113.1%.
In the case of CCOCC1c2c(ncn2C(C)C)CCN1C(=O)CC (configuration not stated), the “Percent Effect” value is reported as -9.692%.
With CC(C)NC(=O)c1ccc2c(c1)C(c1nc[nH]n1)CN2S(C)(=O)=O (configuration not stated) the “Percent Effect” value was 2.921%.
Cc1nccn1-c1cncc(C2CCCN2Cc2ccccc2)n1 (configuration not stated) was tested, and the “Percent Effect” value was 97.46%.
O=C1c2cccnc2OC(CN2CCOCC2)CN1C1CCC1 (configuration not stated) was tested, and the “Percent Effect” value was 113.2%.
For COCCCNC(=O)CN(C)C(C)c1nc(C(C)C)no1 (configuration not stated), the “Percent Effect” value was 126.4%.
COCC(O)CNC(=O)c1coc(COc2ccc3sc(C)nc3c2)n1 (configuration not stated) was tested, and the “Percent Effect” value was -2.868%.
Cc1nc(N(C)CCCc2nccn2C)c2c(C)nn(C)c2n1 was tested, and the “Percent Effect” value was -2.28%.
With COc1ccc(-c2nccn2C[C@@H]2CCCN3CCCC[C@H]23)cc1 the “Percent Effect” value was -24.08%.
With CC(=O)Nc1ncc(S(=O)(=O)Nc2ccc(F)cc2F)s1 the “Percent Effect” value was 11.75%.
CN(C)C(C(=O)NCC1(O)CCCCC1)c1c(F)cccc1F (configuration not stated) was tested, and the “Percent Effect” value was -3.857%.
With c1nc(C2CCCCO2)ncc1CN1CCOCC1 (configuration not stated) the “Percent Effect” value was 157.1%.
For CC(C)(C)C(=O)N1C[C@@H](F)[C@@H](OCc2nc3ccccc3o2)C1, the “Percent Effect” value was -2.26%.
CCn1cc(CN(C)S(=O)(=O)c2cnn(CC)c2C)c(C)n1 was tested, and the “Percent Effect” value was -1.191%.
Cc1ccccc1C1(CNc2nnc(C)c(C)c2C#N)CCOCC1 was tested, and the “Percent Effect” value was 10.33%.
For O=C(CCc1ccco1)Nc1cccc(S(=O)(=O)C(F)F)c1, the “Percent Effect” value was 1.803%.
In the case of Cc1cc(CN2CCc3nc(N4CCOCC4)nc(O)c3CC2)c(C)s1, the “Percent Effect” value is reported as 112.9%.
With OCCNC1CCc2cc3c(cc21)OCCO3 (configuration not stated) the “Percent Effect” value was -2.778%.
With Cc1cc(CC(C)NC(=O)c2cccc(CC3CCNCC3)c2)[nH]n1 (configuration not stated) the “Percent Effect” value was -1.026%.
For Cc1ccc(C)c2c(=O)cc(CN3CC[C@@H](N)[C@H](O)C3)[nH]c12, the “Percent Effect” value was -6.693%.
N#Cc1ccc(CN2CCCN(CCCn3cncn3)CC2)cc1 was tested, and the “Percent Effect” value was -13.2%.
In the case of FC(F)(F)Cn1ccnc1CN1CCOC(Cn2cccn2)C1 (configuration not stated), the “Percent Effect” value is reported as -0.9498%.
With CCN(CC)C1(Cc2cc(COC)on2)COC1 the “Percent Effect” value was -6.864%.
With Cc1cccc(C(C)(C)NC(=O)CS(=O)(=O)CC(C)C)c1 the “Percent Effect” value was 15.34%.
With Cc1n[nH]cc1CNCC(c1ccsc1)N(C)C (configuration not stated) the “Percent Effect” value was 26.65%.
With COCCC(=O)N(CCC#N)c1ccc2c(c1)OCCO2 the “Percent Effect” value was 95.73%.
With COc1cc(CNC(=O)CNc2cc(Cl)ccc2OC)ccn1 the “Percent Effect” value was -1.117%.
With CCc1nc(C2CCCN2CC(=O)Nc2c(C)n[nH]c2C)no1 (configuration not stated) the “Percent Effect” value was 6.679%.
